hcDAF-12 act = H. contortus DAF-12 nuclear receptor activators, primary screen, cell-based, luminescence, HEK293, lit1-tk-luc reporter; HEK293 hcDAF-12 lit1-tk-luc reporter; 0% DMSO, 100% Δ7-dafachronic acid; activation, % at 6.8 µM; hit rate 1.4% among 370,000; AID 652067, 2013;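 active = activation above the mean of all tested compounds plus 3 SD, cut at about 5.5% in these data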;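 note: 100% = response to 3 µM Δ7-dafachronic acid high control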
DAX1 inh-1 = DAX1 (NR0B1) inhibitors, primary screen, cell-based, HEK293, Gal4-DAX1, luciferase luminescence. HEK293 Gal4-DAX1 luciferase reporter. inhibition, % at 6.75 µM. hit rate 0.99% among 340,000. AID 504766, 2011;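 active = inhibition above the mean over all tested compounds plus 3 SD, cut at about 4.2% in these data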;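 note: 0% = DAX1-transfected cells with DMSO and 100% = empty-vector control cells with DMSO; inhibition shows as a rise in luminescence from relieved DAX1 repression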
Target sequence (P51843 207-470 limits assumed): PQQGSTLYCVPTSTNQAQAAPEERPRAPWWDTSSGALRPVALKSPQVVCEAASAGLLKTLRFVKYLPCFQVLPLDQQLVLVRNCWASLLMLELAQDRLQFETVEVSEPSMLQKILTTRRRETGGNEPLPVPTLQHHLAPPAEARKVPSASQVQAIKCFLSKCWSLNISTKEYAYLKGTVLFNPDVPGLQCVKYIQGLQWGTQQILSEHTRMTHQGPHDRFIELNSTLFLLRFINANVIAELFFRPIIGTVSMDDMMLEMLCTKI
DAX1 inh-2 = DAX1 (NR0B1) inhibitors on StAR promoter, primary screen, cell-based, luminescence, SF-1 (NR5A1), full-length DAX-1; HEK293T StAR-luciferase reporter, SF-1/DAX-1 repression relief; inhibition, % at 6.8 µM; hit rate 1.1% among 370,000;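 active = inhibition above the mean over all tested compounds plus 3 SD, cut at about 3.6% in these data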;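 note: 0% = DAX-1 cells with DMSO and 100% = cells lacking DAX-1 with DMSO; higher inhibition means more luminescence from relief of DAX-1 repression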
ssDAF12 agonist = S. stercoralis DAF-12 nuclear receptor activators, primary screen, cell-based, luminescence, HEK293, GRIP1 co-expression, lit1-tk-luc; Nuclear hormone receptor DAF-12 (Strongyloides stercoralis); HEK293 ssDAF-12/GRIP1 lit1-tk-luc reporter; % of 3 µM dafachronic acid response; activation, % at 6.8 µM; hit rate 1% among 370,000;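 active = activation above the mean over all tested compounds plus 3 SD, cut at about 0.9% in these data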;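 note: 0% = DMSO-only wells and 100% = 3 µM delta7-dafachronic acid wells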
hgDAF12 agonist = H. glycines DAF-12 receptor agonists, primary screen, cell-based, luminescence, HEK293, GAL4 fusion, UAS-luciferase; Nuclear hormone receptor DAF-12 (Heterodera glycines), GAL4 fusion; HEK293 GAL4-hgDAF12 UAS-luciferase reporter, agonist luminescence; normalized to butyrate control; activation, % at 6.8 µM; hit rate 1.8% among 370,000;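 active = activation above a cutoff set at the mean of all screened compounds plus 3 SD, cut at about 10% in these data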;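 note: 0% = DMSO wells and 100% = sodium butyrate wells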
Starred values were filed as active, the others as inactive. In the library only some 4.1% were active in any assay of this set; here they are far more common.

Results for Cc1occc1C(=O)Nc1ccc(S(N)(=O)=O)cc1 ?
hcDAF-12 act: -1; DAX1 inh-1: 5.6*; DAX1 inh-2: 1; ssDAF12 agonist: -2; hgDAF12 agonist: -1

Results for O=C(COC(=O)C1CC1)c1c[nH]c2ccccc12 ?
hcDAF-12 act: 6.2*; DAX1 inh-1: 2; DAX1 inh-2: 1; ssDAF12 agonist: 1.1*; hgDAF12 agonist: 7

Results for CCOC(=O)C1=CC[C@H]2c3c(c4ccccc4n3C)C(=O)C1N2Cc1ccccc1 ?
hcDAF-12 act: 0; DAX1 inh-1: 0; DAX1 inh-2: 0; ssDAF12 agonist: -1; hgDAF12 agonist: -3

Results for CC(=O)Oc1ccc(C(=O)Nc2ccccc2C(=O)Nc2cccc(C(=O)O)c2)cc1 ?
hcDAF-12 act: -1; DAX1 inh-1: 5.4*; DAX1 inh-2: 0; ssDAF12 agonist: -1; hgDAF12 agonist: 1

Results for CCN(CC)C(=O)CC[C@@H]1CC[C@]2(CCCN(Cc3ccncc3)C2)O1 ?
hcDAF-12 act: -2; DAX1 inh-2: 0; ssDAF12 agonist: 0; hgDAF12 agonist: 1

What do the screens show for `OC[C@H]1O[C@H](OCc2ccccc2)[C@H](O[C@@H]2OC[C@@H](O)[C@H](O)[C@H]2O)[C@@H](O)[C@@H]1O`?
hcDAF-12 act: -2; DAX1 inh-1: 6.3*; DAX1 inh-2: 1; ssDAF12 agonist: -1; hgDAF12 agonist: 3

How did CCc1ccc(C(O)c2ncc(-c3ccccc3F)[nH]2)cc1 (stereo unspecified) do in these assays?
hcDAF-12 act: 1; DAX1 inh-2: 4.1*; ssDAF12 agonist: 0; hgDAF12 agonist: 4

What do the screens show for `CCC(C)N(C(=O)CN1C(=O)C2CCCCN2C(=O)c2ccccc21)C(C)CC` (stereo unspecified)?
hcDAF-12 act: -2; DAX1 inh-2: -1; ssDAF12 agonist: -1; hgDAF12 agonist: -1

How did CC(C)N1C(=O)CN(C2CCCCCC2)C(=O)C1c1ccccc1F (stereo unspecified) do in these assays?
hcDAF-12 act: 1; DAX1 inh-1: 3; DAX1 inh-2: 1; ssDAF12 agonist: -1; hgDAF12 agonist: 11*

Results for Clc1cccc(-c2nc3c4ccccc4ccn3c2Cc2ccccc2)c1 ?
hcDAF-12 act: 5; DAX1 inh-2: 0; ssDAF12 agonist: 1; hgDAF12 agonist: 2

Results for O=C(N/N=C/c1cccnc1)c1ccccc1OCc1cccc(Br)c1 ?
hcDAF-12 act: 0; DAX1 inh-1: -1; DAX1 inh-2: -1; ssDAF12 agonist: -2; hgDAF12 agonist: 0

Results for Nn1c(SCC(=O)Nc2nccs2)nnc1-c1cc(-c2ccc(Cl)cc2)n[nH]1 ?
hcDAF-12 act: 0; DAX1 inh-2: 0; ssDAF12 agonist: 0; hgDAF12 agonist: 4

How did Cc1ccc(-c2cc(C(=O)NN=Cc3cccc4ccccc34)[nH]n2)cc1C do in these assays?
hcDAF-12 act: 0; DAX1 inh-2: -2; ssDAF12 agonist: -1; hgDAF12 agonist: 12*

How did O=C(CSc1nnc(-c2ccncc2)n1Cc1ccco1)Nc1ccccc1F do in these assays?
hcDAF-12 act: -2; DAX1 inh-1: 6.2*; DAX1 inh-2: -1; ssDAF12 agonist: -2; hgDAF12 agonist: -2

How did C[C@H]1[C@@H](OC(=O)N2CCCC2)CC[C@@]23CCCN2C(=O)CCC[C@@H]13 do in these assays?
hcDAF-12 act: 0; ssDAF12 agonist: -2; hgDAF12 agonist: -1

What do the screens show for `COC(=O)CN1C(=O)N(c2ccccc2)C(N(O)C(=O)Nc2ccccc2)C1(C)C` (stereo unspecified)?
hcDAF-12 act: -1; DAX1 inh-1: 4.6*; DAX1 inh-2: 0; ssDAF12 agonist: -1; hgDAF12 agonist: 2

Results for C/C(CCc1ccc2c(c1)OCO2)=N\NC(=O)c1ccccc1 ?
hcDAF-12 act: 2; DAX1 inh-1: 0; DAX1 inh-2: 0; ssDAF12 agonist: 2.5*; hgDAF12 agonist: 11*

Results for O=C(/C=C/c1ccco1)Nc1ccccn1 ?
hcDAF-12 act: 4; DAX1 inh-1: -1; DAX1 inh-2: 1; ssDAF12 agonist: 0; hgDAF12 agonist: 13*

Results for Cc1nc(C(=O)NCC(=O)c2ccc(Cl)cc2)c(C(F)(F)F)o1 ?
hcDAF-12 act: -1; DAX1 inh-1: 0; DAX1 inh-2: 0; ssDAF12 agonist: 1.6*; hgDAF12 agonist: -1

Results for CCCCn1nc2cc(C(=O)NCCc3cccs3)ccc2c1OCC ?
hcDAF-12 act: -1; DAX1 inh-1: 0; DAX1 inh-2: 0; ssDAF12 agonist: -2; hgDAF12 agonist: 1

Results for Cc1ccc(S(=O)(=O)NCCCNS(=O)(=O)c2ccccc2[N+](=O)[O-])cc1 ?
hcDAF-12 act: -3; DAX1 inh-1: 1; DAX1 inh-2: -1; ssDAF12 agonist: -1; hgDAF12 agonist: 0

How did CCCC(=O)Nc1cnc(NC(=O)c2cccc(F)c2)cc1C do in these assays?
hcDAF-12 act: 4; DAX1 inh-1: -1; DAX1 inh-2: 3; ssDAF12 agonist: 1; hgDAF12 agonist: 13*

How did Cc1ccccc1NC(=O)c1c(C)cc(=O)oc1C do in these assays?
hcDAF-12 act: 2; DAX1 inh-1: 0; DAX1 inh-2: 0; ssDAF12 agonist: -2; hgDAF12 agonist: 1

How did O=C(O)CN1C(=O)/C(=C2\SC(=S)N(C(Cc3ccccc3)C(=O)O)C2=O)c2ccccc21 (stereo unspecified) do in these assays?
hcDAF-12 act: 6.4*; DAX1 inh-1: 0; DAX1 inh-2: 0; ssDAF12 agonist: 1.2*; hgDAF12 agonist: 1

How did COc1ccc(NC(=S)N2CCCN(Cc3cc(C)ccc3C)C2)cc1 do in these assays?
hcDAF-12 act: -1; DAX1 inh-1: 1; DAX1 inh-2: 0; ssDAF12 agonist: -1; hgDAF12 agonist: -6

Results for Cc1cc(OCCN2CCOCC2)ccc1Cl ?
hcDAF-12 act: 5; DAX1 inh-1: 2; DAX1 inh-2: 0; ssDAF12 agonist: 0; hgDAF12 agonist: 12*

Results for CC1(C)CC(=O)c2sc(NC(=O)C3COc4ccccc4O3)nc2C1 (stereo unspecified) ?
hcDAF-12 act: 2; DAX1 inh-1: 2; DAX1 inh-2: 2; ssDAF12 agonist: 1.6*; hgDAF12 agonist: 7

What do the screens show for `Cc1cccc(C(=O)NCCc2ccccc2)c1`?
hcDAF-12 act: 3; DAX1 inh-1: 3; DAX1 inh-2: 3; ssDAF12 agonist: 0; hgDAF12 agonist: 13*

Results for CCCCCCCCN1C(=O)[C@@H](CC(=O)N2CCOCC2)C[C@@]2(C(=O)OC)C1=C[C@H](C1CCCC1)O[C@@H]2C ?
hcDAF-12 act: -1; DAX1 inh-2: 1; ssDAF12 agonist: -1; hgDAF12 agonist: 0

What do the screens show for `CC(C)(C)C(=O)Nc1nc2c(s1)CN(Cc1ccccc1)CC2`?
hcDAF-12 act: 2; DAX1 inh-1: 0; DAX1 inh-2: 2; ssDAF12 agonist: 0; hgDAF12 agonist: 11*

Results for S=C(N=Nc1ccccc1)NNc1ccccc1 ?
hcDAF-12 act: 11*; DAX1 inh-1: 3; DAX1 inh-2: 3; ssDAF12 agonist: 0; hgDAF12 agonist: 12*

Assay outcomes from PubChem BioAssay.
